tim10-1 inh = inhibits growth of tim10-1 mutant yeast. S. cerevisiae tim10-1 ts strain growth, BacTiter-Glo, 24 h. inhibition, % at 20 µM. hit rate 2.2% among 330,000;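 active = inhibition of at least 40%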;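 note: mutant grown at 25 °C; 0% = DMSO wells with yeast and 100% = wells holding no yeast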
NALP3 yeast inh = inhibitors of NALP3 inflammasome in yeast; inhibition, % at 10 µM; Yeast reconstituted NLRP3/ASC/caspase-1, beta-gal luminescence, 24 h; hit rate 0.39% among 330,000;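 active = inhibition of 50% or more; inactive = inhibition below 50%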;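 note: plate controls were induced DMSO wells for no effect and uninduced yeast grown without galactose for full effect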
TIM10 inh = growth inhibitors of TIM10 yeast strain; S. cerevisiae TIM10 strain growth, BacTiter-Glo luminescence, 24 h; inhibition, % at 10 µM; hit rate 1.4% among 330,000; AID 463195;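 active = inhibition of 40% or more at the single tested concentration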;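 note: wild-type TIM10 isogenic control strain grown at permissive 25 °C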
NALP1 inh = inhibitors of NALP1 inflammasome in yeast; inhibition, % at 10 µM; hit rate 0.61% among 280,000; S. cerevisiae NALP1/ASC/caspase-1 growth, X-gal OD620, 72 h; in the data active = inhibition mostly above about 24%, no sharp cut-off; inactive = mostly below about 32%
tim23-1 inh = growth inhibitors of tim23-1 mutant yeast; S. cerevisiae tim23-1 growth, BacTiter-Glo luminescence, 24 h; hit rate 1.3% among 330,000; inhibition, % at 20 µM; AID 463212;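 active = growth inhibition of the mutant yeast at or above 50%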;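 note: temperature-sensitive mutant grown at 25 °C; plate controls were DMSO-treated mutant yeast for no effect and medium wells lacking yeast for full effect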
SKKanGAS inh = blocks kanamycin growth of S. pyogenes SKKanGAS strain | BacTiter-Glo, 6 h | inhibition, % at 7.5 µM | hit rate 1.3% among 300,000 | AID 1662;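 active = mean replicate score, as percent of positive control median, at least 50; inconclusive = mean below 50 but one replicate at or above 50; inactive = mean and every replicate below 50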;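 note: strain carries kanamycin resistance gene driven by streptokinase promoter and grows in 40 µg/ml kanamycin; loss of luminescence reflects streptokinase promoter inhibition or plain growth inhibition; 0% = median of DMSO wells and 100% = positive control at its reference dose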
tim10-1 conf = confirmation of tim10-1 mutant yeast growth inhibitors; shares compounds with tim10-1 inh; S. cerevisiae tim10-1 ts strain growth, BacTiter-Glo, 24 h; inhibition, % at 20 µM; hit rate 56% among 7,400;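 active = inhibition of yeast growth at or above a set limit in either of two repeat tests at 20 µM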;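 note: tim10-1 mutant grown at permissive 25 °C to find synthetic lethal compounds; 0% = DMSO yeast wells and 100% = medium wells without yeast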
TIM10 conf = confirmation of TIM10 yeast growth inhibitors | S. cerevisiae tim10 strain growth, BacTiter-Glo luminescence, 24 h | AID 463215 | shares compounds with TIM10 inh | inhibition, % at 10 µM | hit rate 63% among 4,600;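 active = inhibition of yeast growth at or above a set limit in either of two replicates at 10 µM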;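 note: this counterscreen used the strain with wild-type TIM10; 0% = yeast with DMSO and 100% = medium wells lacking yeast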
Active calls of the source: *; ? = inconclusive; . = no result given. A selection: hits, their analogues and other compounds. The true share with any hit is near 4.9%.

SMILES | tim10-1 inh | NALP3 yeast inh | TIM10 inh | NALP1 inh | tim23-1 inh | SKKanGAS inh | tim10-1 conf | TIM10 conf
COC(=O)[C@@]12CCCN1[C@H](c1ccc(-c3ccc4c(c3)OCO4)cc1)[C@H]1C(=O)N(C)C(=O)[C@H]12 | -6 | 0 | -3 | . | 5 | . | . | .
Cc1occc1C(=O)N/N=C/C=C/c1ccccc1[N+](=O)[O-] | 24 | 20 | 21 | -1 | 32 | -12 | . | .
CC1CN(S(=O)(=O)c2ccc(C(=O)N(CCCN(C)C)c3nc4cc5c(cc4s3)OCCO5)cc2)CC(C)O1 (stereo not given) | 54* | 12 | 44* | . | 35 | 4 | 52* | 45*
COc1ccc2c(c1)c(CC(=O)Nc1ccc(C(C)=O)cc1)c(C)n2C(=O)c1ccc(Cl)cc1 | 18 | 18 | 29 | . | 26 | 26 | . | .
CCc1cccc(N=c2c([N+](=O)[O-])nn(-c3ccc4c(c3)OCCO4)n2O)c1 | 48* | -23 | 57* | -6 | 47 | 8 | 31* | 42*
CCOc1ccc(C(=O)NNC(=O)CN2C(=O)C3CC=CCC3C2=O)cc1OC (stereo not given) | 1 | -3 | 2 | . | 7 | . | . | .
CCCN(CCC)C(=S)NC(=O)c1ccc(-c2ccccc2)cc1 | 42* | 38 | 44* | 22 | 32 | 38 | 16 | 42*
Cc1ccc(C(CC(=O)N2CCCC2)c2ccccc2)c(O)c1C (stereo not given) | 41* | 21 | 72* | 1 | 32 | 4 | 14 | 33*
COc1ccc(OC)c(-c2nn(-c3ccccc3)cc2C(=O)NCC(c2ccco2)N2CCCC2)c1 (stereo not given) | -1 | 19 | 4 | . | 1 | . | . | .
Cc1cccc(N2CCN(C(=O)c3ccc(Cl)c(S(=O)(=O)NCc4ccco4)c3)CC2)c1C | 45* | 11 | 50* | -4 | 44 | 14 | 39* | 40*
CN(c1ccccc1C(=O)O)S(C)(=O)=O | 13 | 7 | 2 | 8 | 7 | 2 | . | .
C=CCn1c(O)c(N=NC(=S)Nc2ccccc2F)c2ccccc21 | 47* | 12 | 46* | 9 | 14 | 101* | 44* | 29
Cc1ccc2c(c1)c1n[nH]c(=S)nc1n2CCc1ccccc1 | 46* | 9 | 41* | -2 | 28 | 0 | 0 | 38*
Cc1ccc(C)c(N2CCN(C(=O)Cn3c(=O)oc4cc(S(=O)(=O)N5CCCC5)ccc43)CC2)c1 | 6 | -4 | 7 | 22 | 12 | 3 | . | .
Cn1cccc1/C=C1\CC(C(C)(C)C)C/C(=C\c2cccn2C)C1=O (stereo not given) | 45* | 28 | 41* | -3 | 40 | 10 | 43* | 42*
CCCCC(O)(c1ccc(F)cc1)C(CN1CCOCC1)c1ccc(Cl)cc1 (stereo not given) | 18 | 8 | 16 | 16 | 27 | 7 | . | .
CN=c1c([N+](=O)[O-])nn(-c2ccc3c(c2)OCCO3)n1O | -4 | 15 | 15 | 16 | 19 | 10 | . | .
O=C(Nc1cccc([N+](=O)[O-])c1)NC1CCCCCCC1 | 43* | 16 | 44* | -1 | 44 | . | 36* | 42*
Cc1cccc(NC(=S)NNC(=O)c2csc3c2CCCC3)c1 | 45* | 33 | 43* | 3 | 20 | 33 | 45* | 16
COc1ccc(NC(=O)NC2CCCc3ccccc32)cc1OC (stereo not given) | 9 | 10 | 10 | 5 | 14 | 3 | . | .
Cc1ccc2oc(C(=O)NCC3CCOCC3)c(C)c2c1 | 1 | 33 | 8 | 11 | 10 | 3 | . | .
COc1cc(/C=C2/C(C)=C(C#N)c3nc(N)c(C#N)c(C)c32)ccc1OCC(=O)O | 41* | 16 | 42* | 6 | 43 | 2 | 23 | 32*
COc1ccc(Cn2c(-c3ccccc3)nc3c(c(=O)c4ccccc4n3C)c2=O)cc1 | 2 | -16 | 3 | 38 | -9 | 20 | . | .
O=C(NC1CCSc2ccccc21)c1ccc(C(F)(F)F)cc1 (stereo not given) | -8 | 16 | -6 | 6 | -6 | 4 | . | .
CCOC(=O)N1CCC(N2C(=O)c3ccc(C(=O)Nc4ccc(OC)c(OC)c4)cc3C2=O)CC1 | 2 | 11 | -12 | -3 | 1 | -7 | . | .
Nn1c(Nc2ccccc2)nc2sc3c(c2c1=O)CCCC3 | 45* | 8 | 51* | 3 | 23 | -3 | 24 | 25

Screening data as filed in PubChem BioAssay.
